In the library only some 27% were active in any assay of this set; here they are far more common.
CYP2C9 inh = blockers of cytochrome P450 2C9 activity – biochemical, luminescence, ADME assay, primary screen; CYP2C9 Supersomes, luciferin-H conversion; inhibition, % at 5 µM; actives 20% (n = 96,000);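 active = blocking of liver enzyme CYP2C9 beyond about 50% at 5 µM, limit read from the data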
CYP2C19 inhib = blockers of cytochrome P450 2C19 activity – biochemical, luminescence, ADME assay, primary screen | inhibition, % at 5 µM | AID 778, 2007 | CYP2C19 Supersomes, luciferin-H EGE luminescence, 30 min | P33261 | actives 21% (n = 96,000);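 active = CYP2C19 inhibition above a set limit at 5 µM in the primary screen, cut at about 50% in these data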
CYP2C9 act = human CYP2C9 activators, primary screen, biochemical, luminescence; recombinant CYP2C9, luciferin-H conversion; active compounds read high; factor 1 = untreated enzyme, 0 = blocked; Cytochrome P450 2C9 (Homo sapiens), P11712; actives 1.4% (n = 96,000); activation factor at 5 µM;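 active = activation factor of 2 or more for CYP2C9 at a 5 µM dose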
sEH act = soluble epoxide hydrolase activators, primary screen, biochemical, human sEH. Bifunctional epoxide hydrolase 2 (Homo sapiens), P34913. purified human sEH enzymatic activity, activator screen. activation, % at 2 µM. actives 0.04% (n = 91,000); in the data active = activation above about 37%
Target sequence (P34913 whole entry, looked up): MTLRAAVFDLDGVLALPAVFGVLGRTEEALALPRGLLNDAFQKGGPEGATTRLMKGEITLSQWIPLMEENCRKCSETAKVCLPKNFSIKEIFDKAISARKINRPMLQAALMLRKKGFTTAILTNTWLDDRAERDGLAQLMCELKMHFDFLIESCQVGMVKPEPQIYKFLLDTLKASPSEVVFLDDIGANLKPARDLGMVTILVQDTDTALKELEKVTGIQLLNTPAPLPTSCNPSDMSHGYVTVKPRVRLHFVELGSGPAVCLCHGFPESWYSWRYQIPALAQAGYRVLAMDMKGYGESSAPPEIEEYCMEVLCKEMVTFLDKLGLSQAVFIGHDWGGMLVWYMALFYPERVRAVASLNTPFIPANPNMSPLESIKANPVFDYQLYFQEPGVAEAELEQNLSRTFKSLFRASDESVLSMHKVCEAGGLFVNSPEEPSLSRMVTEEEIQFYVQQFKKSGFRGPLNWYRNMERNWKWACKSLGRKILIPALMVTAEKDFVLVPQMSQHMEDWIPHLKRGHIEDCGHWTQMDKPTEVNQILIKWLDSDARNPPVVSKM
CYP2C19 act = human CYP2C19 activators, primary screen, biochemical, luminescence; recombinant CYP2C19, luciferin-H EGE luminescence; active compounds read high; 0 = fully inhibited enzyme, 1 = untreated enzyme; activation factor at 5 µM; 96,000 tested, under 10 active; AID 1025, 2008;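 active = activation factor of at least 2 at 5 µM in the primary screen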
sEH inh = soluble epoxide hydrolase inhibitors, primary screen, biochemical, human sEH; inhibition, % at 2 µM; recombinant human sEH enzymatic activity assay; actives 0.34% (n = 91,000); in the data active = inhibition above about 80%
Of the large screens only hits and unclear results are named; the others gave an inactive call.

CC(C)NS(=O)(=O)c1ccc(CCC(=O)NCc2ccco2)cc1	none (no result: sEH act, sEH inh)
O=C(Nc1cc(Sc2nc3ccccc3s2)cc([N+](=O)[O-])c1)c1ccccc1F	CYP2C9 inh 70.7
CC1CC(NS(=O)(=O)c2cccs2)CC(C)(C)C1 (stereo unspecified)	CYP2C19 inhib 53
Nc1c(S(=O)(=O)c2cccs2)c2nc3ccccc3nc2n1Cc1ccc2c(c1)OCO2	CYP2C9 inh 91
CCC(=O)OC1CSc2nc3ccccc3n2C1 (stereo unspecified)	none
OCCN(Cc1ccccc1)Cc1ccccc1Cl	CYP2C19 inhib 81
O=C(NCc1cccc(C(F)(F)F)c1)C1CC(c2c(Cl)cccc2Cl)=NO1 (stereo unspecified)	CYP2C19 inhib 78.3
CCCNS(=O)(=O)c1ccc(CCC(=O)NCC2CCCO2)cc1 (stereo unspecified)	none (no result: CYP2C9 inh, CYP2C19 inhib, CYP2C9 act, CYP2C19 act)
Cc1cc(=O)oc2ccc(OCC(=O)N3CCc4ccccc43)cc12	CYP2C9 inh 72.2
COc1ccc2c(Cl)c(C(N)=O)sc2c1	none (no result: sEH act, sEH inh)
O=C(Nc1ccccc1)O/N=C(\c1ccccc1)c1ccccn1	CYP2C9 inh 61
COc1cc(NC(=O)c2cccs2)cc(OC)c1	none
C=CCn1c(Cc2csc(N)n2)nnc1SCc1ccc(C(=O)OC)cc1	CYP2C9 inh 72.9, CYP2C19 inhib 93.7 (no result: sEH act, sEH inh)
CCOC(=O)c1cn2nc(-c3ccc(OCC)cc3)cc2nc1C1CCN(C(=O)OC(C)(C)C)CC1	none
COc1cc(/C=N/N(C)c2ccccc2)cc(Cl)c1O	CYP2C9 inh 58, CYP2C19 inhib 52
Cc1nn(-c2ccccc2)c2nc(-c3ccco3)cc(C(=O)O)c12	none
CC(C)c1cc(C(=O)Nc2sc3c(c2C#N)CCC3)no1	none
O=C(O)CCc1ncc(C(F)(F)F)cc1Cl	none
Cc1ccc(C(=O)CCNc2ccc(F)c(Cl)c2)o1	CYP2C19 inhib 66 (no result: sEH act, sEH inh)
CC(C)CCN1CCNC(=O)C1CC(=O)Nc1ccc(F)cc1 (stereo unspecified)	none
O=C(NCCc1ccc(Cl)cc1)C1CCN(S(=O)(=O)N2CCC3(CC2)OCCO3)CC1	CYP2C19 inhib 77
CCN1C(=O)NC(c2cc(Br)ccc2OC)C(C(=O)OC)=C1C (stereo unspecified)	none (no result: CYP2C9 inh, CYP2C19 inhib, CYP2C9 act, CYP2C19 act)
O=C(c1ccccc1)c1ncc(C(F)(F)F)cc1Cl	CYP2C19 inhib 64.7
C=CCc1c(C)nc(SC)nc1Nc1ccc(C)cc1	none
CCOC(=O)N1CCN(C(=O)CCN2C(=O)COc3ccc(C)cc32)CC1	none
O=C(Cc1cccs1)N1CCCC(c2nc3c(nnn3Cc3cccc(Cl)c3)c(=O)[nH]2)C1 (stereo unspecified)	CYP2C9 inh 96, CYP2C19 inhib 66
O=C(Cc1cccs1)NCc1ccc2c(c1)OCO2	CYP2C19 inhib 92
CCOC(=O)C1CCN(C(c2cccs2)c2sc3nc(C)nn3c2O)CC1 (stereo unspecified)	CYP2C19 inhib 65 (no result: sEH act, sEH inh)
COc1cccc(-c2nnc(NC(=O)c3ccc(S(=O)(=O)N4CCOCC4)cc3)o2)c1	none
O=C(COc1ccc(S(=O)(=O)N2CCOCC2)cc1)Nc1ccc2c(c1)OCCO2	none
CCOc1ccc(NC(=O)CNC(=O)c2cn(-c3ccccc3OC)c(=O)c3ccccc23)cc1	CYP2C9 inh 87.8, CYP2C19 inhib 85.8
O=C1NCCc2c1[nH]c1ccccc21	none
COc1ccccc1Nc1nc(N)nc(CN2CCc3ccccc3C2)n1	none (no result: CYP2C9 inh, CYP2C19 inhib, CYP2C9 act, CYP2C19 act)
Cc1ccc(S(=O)(=O)N(C)CCCC(=O)NCc2ccc3c(c2)OCO3)cc1	CYP2C9 inh 75.6, CYP2C19 inhib 82.3
CN(CCNC(=O)c1ccc(N2CCCC2=O)cc1)CCc1ccccc1	none (no result: CYP2C9 inh, CYP2C19 inhib, CYP2C9 act, CYP2C19 act)
COC(=O)CN(C(=O)CSc1nnc(-c2cccc(OC)c2)o1)c1ccc(OC)cc1	CYP2C9 inh 60
Cc1ccc(NC(=O)CN(C)C(=O)CSc2nc3ccccc3o2)cc1	none
CC(=O)Nc1ccc(S(=O)(=O)N(Cc2ccco2)CC2CCCO2)cc1 (stereo unspecified)	CYP2C19 inhib 72.6 (no result: sEH act, sEH inh)
c1ccc(Cn2ncc3c(N4CCCCC4)ncnc32)cc1	CYP2C19 inhib 67.4 (no result: sEH act, sEH inh)
COc1c(C)cc(Br)cc1C(=O)Nc1cccc(-c2nc3ncccc3o2)c1	CYP2C9 inh 54.2, CYP2C19 inhib 91.7
COc1ccc2c(Cl)c(C(=O)NN)sc2c1	CYP2C9 inh 56, CYP2C19 inhib 82
COc1ccc(C(=O)Nc2cc(C(=O)c3ccccc3)c(C)oc2=O)cc1	none
O=C(O)CC(C(=O)Nc1cccc(C(F)(F)F)c1)C1CCCO1 (stereo unspecified)	none
O=C(NC1CCCCC1)c1ccccc1NC(=O)C1CC1	none (no result: CYP2C9 inh, CYP2C19 inhib, CYP2C9 act, CYP2C19 act)
CCc1ccc(CC)c(S(=O)(=O)Nc2ccc(O)c(C(=O)O)c2)c1	CYP2C9 inh 77
Cc1[nH]nc2c1C(Cc1ccccc1)C(C#N)=C(N)O2 (stereo unspecified)	CYP2C19 inhib 65.5
Cc1[nH]c2ccccc2c1C(=O)CSc1nc2cc(S(=O)(=O)N3CCCCC3)ccc2o1	CYP2C9 inh 90, CYP2C19 inhib 60
CC(C)c1ccc(C2CC(=O)N3CN(C)CSC3=C2C#N)cc1 (stereo unspecified)	none
CC1(C)Cc2c(c(N3CCOCC3)nc3snc(NC(=O)c4ccccc4)c23)CO1	CYP2C9 inh 88
Cn1nnnc1SCC(=O)NC(=O)NCc1ccccc1	none
CCOc1cc(CNCc2ccccn2)ccc1OCC(=O)NC1CCCCC1	none
c1csc(CCNc2ncnc3sc4c(c23)CCC4)c1	CYP2C19 inhib 94
O=C(COc1ncnc2c(Cl)cc(Cl)cc12)NCCC1=CCCCC1	none
CC(C)NC(=O)c1cc(C(=O)c2cc(Cl)ccc2O)coc1=N	CYP2C19 inhib 69
O=C(NCc1ccccc1)N(Cc1nc2ccccc2c(=O)[nH]1)C1CCCC1	CYP2C9 inh 52.9
CCC(C)Oc1nc(C)cc(C)c1S(=O)(=O)c1ccccc1C (stereo unspecified)	none
O=C(O)CSc1nnc(-c2ccncc2)n1-c1ccc(Cl)cc1	CYP2C9 inh 51
O=C(NCCC(c1ccccc1)c1ccccc1)c1ccc(Br)o1	CYP2C9 inh 74.5, CYP2C19 inhib 66.7, sEH inh 97.0
O=C(c1ccc(Br)o1)N1CCN(Cc2ccc3c(c2)OCO3)CC1	CYP2C9 inh 62, CYP2C19 inhib 90
O=C(C1CC2CCC1C2)N1CCN(Cc2ccc3c(c2)OCO3)CC1 (stereo unspecified)	CYP2C19 inhib 58
CCCC(=O)Nc1c(C)n[nH]c1C	CYP2C9 inh 62.1
